Screens: PubChem, Broad Institute
Wnt act: activators of Wnt/beta-catenin signaling; hit rate 1.2% among 300,000; activation, % at 9.35 µM; Wnt/beta-catenin reporter cell assay, activator, plate reader; AID 743398; in the data active = activation above about 30%, passing the limit was not always enough; inconclusive = no clear call, values can overlap the other calls;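 also: 0% = neutral control wells and 100% = positive control wells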
MITF TRPM1 HTS: activators of MITF-driven TRPM1 promoter activity in SK-MEL-5 cells | SK-MEL-5 TRPM1-promoter luciferase, 24 h; % of positive control, neutral wells = 0 | activation, % at 12.5 µM | hit rate 0.75% among 300,000 | AID 588334;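 active = mean activation of at least 80% with every replicate also reaching 80%; inconclusive = mean reaches 80% but some replicate falls short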;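 also: 0% = neutral control wells and 100% = parthenolide positive control wells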
Env fusion inh: HIV envelope-mediated fusion inhibition | HeLa-JRFL Env/CEM21 cell fusion, luciferase | inhibition, % at 12.3 µM | hit rate 1.1% among 360,000 | AID 651610;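 active = mean replicate inhibition score of at least 50 and every replicate individually at or above 50; inconclusive = only one of the two criteria met; inactive = mean below 50 and not all replicates reaching 50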;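 also: 0% = plate neutral controls and 100% = maraviroc near 300 nM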
miR122 inh: blocks miR-122 activity in Huh7 sensor cells. Huh7 miR-122 Renilla luciferase sensor, 48 h; neutral wells = 0, positive control = 100. activation (reporter increase), % at 12.5 µM. hit rate 0.3% among 340,000;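 active = mean replicate activation score at least 90 and every replicate individually at or above 90; inconclusive = only one of the two criteria met; inactive = neither criterion met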;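 also: higher luciferase means less miR-122 activity so hits act as miR-122 inhibitors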
esBAF inh: blocks esBAF chromatin remodeling in mouse ES cells | Bmi1-luciferase knock-in reporter, 24 h; 100% = twice the neutral-well signal | reporter increase, % at 12.5 µM | hit rate 2% among 350,000; in the data active = activation above about 40%; inconclusive = no clear call, values can overlap the other calls;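 also: 0% = median of the plate's neutral control wells and 100% = double that signal; a rise in the Bmi1 reporter signal indicates esBAF inhibition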
Numbers without * were called inactive; ? = inconclusive; nt = no result shown; [ ] = remark or other dose. Most compounds without a hit are left out; they make up all but 3.4% or so of the library.

SMILES	Wnt act	MITF TRPM1 HTS	Env fusion inh	miR122 inh	esBAF inh
COc1cc2sc3cc(NCCCN4CCOCC4)ccc3c(=O)c2cc1OC	14	38	1	nt	55*
CCOC(=O)c1oc2cccc(O)c2c1CN(Cc1ccccc1)C(C)=O	nt	-9	60*	4	-1
O=c1cc(-c2ccccc2)oc2cccc(O)c12	-1	21	nt	-5	45*
Cc1ccc(S(=O)(=O)N(C)C[C@@H]2Oc3c(NC(=O)Nc4ccc(F)cc4)cccc3C(=O)N([C@H](C)CO)C[C@@H]2C)cc1	nt	nt	0[16.7 µM]	-3[16.7 µM]	-5
CN(C)c1ccc(NC(=O)N2CCOCC2)cc1	8	23	-40	1	55*
CCCC(=O)Nc1ccc2c(c1)OC[C@@H](C)N(Cc1ccccc1F)C[C@H](C)[C@H](OC)CN(C)C2=O	nt	nt	nt	nt	-3
O=C(Cn1nc(-c2ccccc2)c2ccccc2c1=O)Nc1ccccn1	nt	37	nt	-4	48*
Cn1c(SCC(=O)c2ccccc2)nnc1-c1ccccn1	57*	nt	-13	-1	36
CCOC(=O)c1cc(-c2nnc(-c3ccc(Cl)cc3)o2)c(C)nc1C	-2	8	-5	-1	4
O=c1c2ccccc2oc2ccc(-c3ccc4cc[nH]c4c3)cc12	nt	104*	nt	nt	-2
C[C@H](O)C#Cc1ccc([C@@H]2[C@@H](CO)N3CCCCN(C(=O)c4ccncc4)C[C@H]23)cc1	nt	nt	nt	6[16.7 µM]	-7
CN(C)c1ccc(NC(=S)NC(=O)/C=C/c2ccc(Cl)cc2)cc1	27	57	nt	11	46*
N/C(=N\O)c1ccc(NC(=O)c2cccs2)cc1	40*	53	-12	-21	22
COC(=O)c1ccc(COC(=O)c2ccc(N(C)C)cc2)cc1	nt	32	nt	7	-8
O=C(C[C@@H]1CC[C@@H]2[C@H](COC[C@H](O)CN2Cc2ccc(Cl)cc2)O1)NCc1ccccc1Cl	nt	nt	nt	4[16.7 µM]	4
COc1ccc(NC(=O)C2CCN(c3nc(C)nc4c3CCC4)CC2)cc1	-9	-7	54*	-8	-9
COc1cccc(S(=O)(=O)N2CC[C@@H]3[C@H](CO)Nc4ccc(C#Cc5ccccc5)cc4[C@@H]32)c1	nt	nt	nt	-1[16.7 µM]	-6
COc1cc2c(cc1NC(=O)c1ccco1)CCCC2	12	40	nt	28	76*
O=C(/C=C/c1ccc(Cl)cc1)Nc1ccc(N2CCCCC2)cc1	1	-5	15	-4	-6
COc1ccc(CNC(=S)NCc2ccc(OC(C)C)cc2)cc1	-3	-14	-3	1	nt
CCOc1ccc2oc(C(=O)Nc3nccs3)c(C)c2c1	69*	30	-193	10	6
CCCCC(=O)N1CCN(c2nc3ccc(F)cc3s2)CC1	1	35	-21	4	12
O=C(NCC1CCCO1)c1cc(-c2ccccc2F)no1 (centres undefined)	26	27	-3	-6	57*
Cc1ccc2[nH]c(-c3cccc(F)c3)cc(=O)c2c1	-15	-10	nt	nt	27
O=C(COC(=O)c1cccc(Cl)c1Cl)NC1CCCC1	0	12	6	-6	7
SMILES	Wnt act	MITF TRPM1 HTS	Env fusion inh	miR122 inh	esBAF inh
COc1cc2oc3ccccc3c2cc1N(CC(=O)N(C)C)S(=O)(=O)c1ccccc1	-2	nt	nt	114*	-4
Cc1cccc(C)c1NC(=O)c1cccc(COc2cc(Cl)ccc2Cl)c1	nt	20	-19	-4	31
CN(CCO)c1c2c(nc3cc(-c4cccc(F)c4)nn13)CCCC2	40*	nt	-65	18	-14
C[C@@H]1CCCCO[C@@H](CN(C)S(=O)(=O)c2ccc(F)cc2)[C@H](C)CN([C@@H](C)CO)C(=O)c2cc(NS(=O)(=O)c3ccccc3)ccc2O1	nt	nt	-24[16.7 µM]	5[16.7 µM]	6
Cc1ccc(SC[C@H](CC(C)C)N2CCN(C)CCC2=O)cc1	7	53	-9	nt	58*
Cc1noc(C)c1S(=O)(=O)Nc1ccc2c(c1)CC(=O)N([C@H](C)CO)C[C@@H](C)[C@@H](CN(C)C(=O)Nc1cccc3ccccc13)O2	nt	nt	0[16.7 µM]	3[16.7 µM]	-3
O=C(Nc1ccc(Cn2cccn2)cc1)c1ccc(COc2ccc(Br)cc2)cc1	nt	3	nt	-6	-1
COc1ccccc1CNc1nc(NCc2ccc3occc3c2)c2sccc2n1	-4	nt	58*	-4	-9
CCNC(=S)NNC(=O)c1csc(C(C)C)c1	20	24	-282	5	50*
Cc1nc2ccc(N=NC3=C(O)CC(C)(C)CC3=O)cc2s1	18	43	-10	3	49*
CN(C(=O)c1ccc2c(c1)OCO2)C1(C(=O)NC2CCCC2)CCCCC1	0	5	-36	-2	0
C[C@H](NC(=O)C[C@H]1C=C[C@H](NC(=O)Cc2ccccn2)[C@@H](CO)O1)c1ccccc1	nt	nt	nt	nt	6
COc1ccc(CN2C[C@@H](C)[C@@H](OC)CN(C)C(=O)c3cc(NC(C)=O)ccc3OC[C@H]2C)cc1	nt	nt	nt	-15[16.7 µM]	3
CC(C)C#Cc1ccc2c(c1)O[C@H](CN(C)S(=O)(=O)c1cn(C)cn1)[C@@H](C)CN([C@@H](C)CO)S2(=O)=O	nt	nt	nt	33[16.7 µM]	5
O=C(c1ccccc1)c1cc2cc(Cl)ccc2[nH]1	18	62	-34	-9	34
CCC(c1nc2ccccc2[nH]1)N(C(=O)Cc1cc(OC)cc(OC)c1)c1ccc(N2CCOCC2)cc1 (centres undefined)	-1	nt	nt	-3	0
Cc1ccc(S(=O)(=O)Nc2ccc3c(c2)C(=O)N([C@@H](C)CO)C[C@H](C)[C@H](CN(C)S(=O)(=O)c2c(C)noc2C)OCCCC[C@@H](C)O3)cc1	nt	nt	-27[16.7 µM]	7[16.7 µM]	0
CC(C)CC#Cc1ccc2c(c1)O[C@H](CN(C)S(=O)(=O)c1ccc(F)cc1)[C@H](C)CN([C@@H](C)CO)S2(=O)=O	nt	nt	61*[16.7 µM]	7[16.7 µM]	2
Cc1ccc(NC(=O)C(NC2CCCc3ccccc32)c2ccccc2)cc1Cl (centres undefined)	-5	1	-9	8	-5
COc1ccccc1NC(=O)N[C@H]1C=C[C@@H](CC(=O)NCc2ccc(Cl)c(Cl)c2)O[C@@H]1CO	nt	nt	28[16.7 µM]	-16[16.7 µM]	3
Cc1ccc(NC(=O)c2cc(-c3ccco3)on2)cc1	nt	90*	-23	-2	nt
Cc1cccc(C(=O)Nc2sc3c(c2C(=O)O)CCCC3)c1	9	-7	8	1	72*
O=C(Nc1ccc(-c2nc3c(ccc4ccccc43)o2)cc1)c1ccco1	10	34	nt	-1	50*
Cn1c(-c2cc3ccc(OC(=O)C(C)(C)C)cc3oc2=O)nc2ccccc21	34*	54	-116	5	22
O=C(Nc1ccc2c(c1)OCCO2)c1cccc(S(=O)(=O)N2CCOCC2)c1	45*	55	-102	21	?
CC(C)(C)c1ccc(/C=C/C(=O)N2CCCCC2)cc1	33*	101*	-24	nt	47*
CC(=O)c1ccc(OC(C)c2nc3ccccc3s2)cc1 (centres undefined)	6	39	-34	4	53*
